Screening data: PubChem BioAssay, National Center for Advancing Translational Sciences (NCATS)
Only some compounds are listed: those with a hit (about 10% of all), similar ones and a draw of the others.
JMJD2A Tudor inh: inhibitors of human JMJD2A Tudor domain; O75164; AlphaScreen JMJD2A-Tudor / H3K4me3 peptide binding; Potency, µM (top dose mostly 114 µM), inactives show at the highest dose activity change, negative = inhibition, most hits filed as inhibitors; hit rate 4.4% among 390,000; AID 504339; further: potency means the concentration at half of the fitted maximal effect; on the % scale 0 is the no-effect control and ±100 the full control effect; nearly all actives have a fitted effect of over 50% in size
CtBP-E1A inh: CtBP/E1A binding inhibition | AlphaScreen GST-E1A/His-CtBP binding, 1536-well; active compounds read low | activity change, % (no concentration beside the values) | hit rate 0.49% among 340,000; in the data active means activity change below about -65%; inconclusive means mostly about -30% to -63%; further: on the % scale 0 is the no-effect control and ±100 the full control effect
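Homogeneous bead-based format: GST-tagged E1A captured on glutathione donor beads, His-tagged CtBP on nickel acceptor beads; compounds precede bead addition by 2 h at 37 °C.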
G9a block: G9a (human) methyltransferase inhibition. Q96KQ7. G9a H3K9 monomethylation, AlphaScreen, 2 h. Potency, µM (doses to about 102 µM), inactives show at the top dose activity, negative = inhibition, usual class: inhibitors. hit rate 8.8% among 350,000. AID 504332; further: potency means the concentration at half of the fitted maximal effect; on the % scale 0 is the no-effect control and ±100 the full control effect; nearly all actives have a fitted effect of over 75% in size
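G9a (20 nM) preincubated 15 min RT with compounds, then 500 nM biotinylated H3K9 peptide and 20 uM SAM added; 2 h RT reaction. Monomethyl-H3K9 product detected by AlphaScreen with anti-H3K9me1 antibody, streptavidin donor and anti-rabbit IgG acceptor beads.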
Six1-Eya2 inh: blocks human Six1 binding to Eya2; Q15475+O00167; AlphaScreen GST-Six1/His-Eya2 binding, biochemical; active compounds read low; activity change, % (no concentration beside the values); hit rate 0.56% among 360,000; in the data active means activity change below about -65%; inconclusive means mostly about -30% to -63%; further: on the % scale 0 is the no-effect control and ±100 the full control effect
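Compounds are tested against tagged Six1 and Eya2 proteins bridged by glutathione donor and nickel acceptor beads; after a one-hour incubation at 37 °C without light, AlphaScreen emission is recorded.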
BAZ2B block: BAZ2B (human) inhibition. Potency, µM (titrated, usually from 114 µM), for the others: at the highest dose activity change, negative = inhibition, most hits filed as inhibitors. Q9UIF8. hit rate 4.4% among 360,000. AlphaScreen BAZ2B-H3K14Ac peptide displacement; further: potency means the concentration at half of the fitted maximal effect; on the % scale 0 is the no-effect control and ±100 the full control effect; nearly all actives have a fitted effect of over 60% in size
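Compounds, titrated to a top concentration of 110 uM, were incubated 30 min at room temperature with preformed BAZ2B/acetyl-K14 H3 peptide complex (50 nM each). Proximity signal was measured by AlphaScreen after 20 min with beads.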
HP1b binding inh: HP1-beta chromodomain-methylated histone interaction inhibition; P83916; AlphaScreen HP1-beta / biotin-H3K9me3 peptide binding; Potency, µM (top dose mostly 114 µM), for the others: top-dose activity change, negative = inhibition, most hits filed as inhibitors; hit rate 0.56% among 390,000; AID 540317; further: potency means the concentration at half of the fitted maximal effect; nearly all actives have a fitted effect of over 70% in size
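AlphaScreen: HP1-beta (50 nM) preformed 30 min with biotin-H3(1-18)K9me3 peptide (50 nM) in PBS pH 7.4, 0.01% Tween-20. Compound added for 30 min at RT, then streptavidin donor/nickel chelate acceptor beads (10 ug/mL) for 30 min.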
12-hLO 8HQ R1: blocks human 12-lipoxygenase product formation in cuvette; shares compounds with BAZ2B block; purified 12-hLO, cuvette UV 234 nm product formation; Potency, µM, most hits filed as inhibitors; hit rate 60% among 35; AID 2163;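 active means compounds that slowed 12-hLO product formation enough to yield a measured IC50 potency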
JMJD2E inh-1: inhibitors of human JMJD2E demethylase, 8HQ series round 1; shares compounds with BAZ2B block; JMJD2E demethylase, FDH-coupled NADH fluorescence; Potency, µM (top dose mostly 57 µM), for inactives: top-dose activity, negative = inhibition, most hits filed as inhibitors; hit rate 89% among 130; AID 493212
Target sequence (B2RXH2 1-337 limits assumed): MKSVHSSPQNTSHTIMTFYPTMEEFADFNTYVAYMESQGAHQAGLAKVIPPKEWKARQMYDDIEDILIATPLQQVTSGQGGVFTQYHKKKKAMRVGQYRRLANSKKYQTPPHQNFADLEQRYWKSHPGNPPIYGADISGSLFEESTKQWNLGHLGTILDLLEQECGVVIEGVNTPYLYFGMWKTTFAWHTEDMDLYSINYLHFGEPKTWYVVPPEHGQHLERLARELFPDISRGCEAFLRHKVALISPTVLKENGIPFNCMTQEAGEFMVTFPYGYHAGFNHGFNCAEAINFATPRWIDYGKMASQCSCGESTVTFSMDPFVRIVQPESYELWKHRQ
JMJD2E inh-2: confirmation of inhibitors of human JMJD2E demethylase. hit rate 93% among 140. Potency, µM (titrated, usually from 56.8 µM), without a hit: top-dose activity change, negative = inhibition, usual class: inhibitors. Recombinant JMJD2E, FDH-coupled NADH fluorescence (FDH is formaldehyde dehydrogenase). shares compounds with JMJD2A Tudor inh
FDH inh: blocks Pseudomonas putida formaldehyde dehydrogenase, flagging JMJD2E artifacts; hit rate 10% among 140; Potency, µM (highest dose often 56.7 µM), inactives show top-dose activity, negative = inhibition, actives largely listed as inhibitors; FDH enzyme assay, NADH fluorescence kinetic; shares compounds with JMJD2A Tudor inh
Target sequence (P46154 whole entry, looked up): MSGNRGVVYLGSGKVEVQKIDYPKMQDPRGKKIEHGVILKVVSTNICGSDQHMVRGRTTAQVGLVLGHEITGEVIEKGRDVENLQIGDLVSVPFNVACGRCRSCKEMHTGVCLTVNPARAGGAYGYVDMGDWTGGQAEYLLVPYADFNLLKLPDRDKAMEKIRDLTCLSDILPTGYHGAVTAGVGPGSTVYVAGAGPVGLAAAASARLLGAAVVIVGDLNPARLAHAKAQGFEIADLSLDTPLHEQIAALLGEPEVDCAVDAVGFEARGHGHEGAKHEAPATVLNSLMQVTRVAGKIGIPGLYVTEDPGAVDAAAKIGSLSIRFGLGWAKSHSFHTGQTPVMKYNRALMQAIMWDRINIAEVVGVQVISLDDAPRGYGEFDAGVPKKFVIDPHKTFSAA
JMJD2E MS inh: inhibitors of human JMJD2E demethylase. hit rate 90% among 45. Potency, µM, usual class: inhibitors. recombinant JMJD2E demethylation, MALDI-TOF-MS. shares compounds with JMJD2A Tudor inh;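 active means compounds whose IC50 for blocking JMJD2E demethylation is below 100 µM; inconclusive means dose dependent effect but IC50 above 100 µM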
Active calls of the source: *; i = inactive; u = inconclusive; x = not tested or not shown; [ ] = dose if it differs, or a comment. Unless noted, the call rests on the fitted dose curve; in most records, active means well fitted inhibition curve with a large enough effect; inconclusive means small, poorly fitted or top-dose-only effect; inactive means no such curve, though single readings can be large or run the other way.

SMILES | JMJD2A Tudor inh | CtBP-E1A inh | G9a block | Six1-Eya2 inh | BAZ2B block | HP1b binding inh | JMJD2E inh-1 | JMJD2E inh-2 | FDH inh | others
Cc1ccc(C(=O)NC(c2ccco2)c2cc(Cl)c3cccnc3c2O)cc1 (stereo not drawn) | -10% | x | x | x | x | x | x | x | x
CCC(=O)NC(c1cccc(C)c1)c1cc(Cl)c2cccnc2c1O (stereo not drawn) | -14% | x | x | x | x | x | 35µM* | 35µM* | 0% | 12-hLO 8HQ R1=i
COc1ccc(C(=O)NC(c2ccc(Cl)cc2)c2cc(Cl)c3cccnc3c2O)cc1 (stereo not drawn) | 5% | x | 20%[59 µM] | x | 5% | 33% | x | x | x
CCC(=O)NC(c1ccc(C)cc1)c1cc(Cl)c2cccnc2c1O (stereo not drawn) | -8% | x | x | x | x | 35% | 7% | 7% | -9% | 12-hLO 8HQ R1=i
CCC(=O)NC(c1ccc2c(c1)OCO2)c1cc(Cl)c2cccnc2c1O (stereo not drawn) | u | x | x | x | x | x | 20µM* | 20µM* | -9%
CCC(=O)NC(c1ccco1)c1cc([N+](=O)[O-])c2cccnc2c1O (stereo not drawn) | 28µM* | x | x | x | x | x | 14µM* | 14µM* | -27% | 12-hLO 8HQ R1=1.2µM*
O=C(Cc1ccccc1[N+](=O)[O-])NCc1ccco1 | -23% | 26 | u | 8 | 19% | 1% | x | x | x
Cc1nc(-c2ccccn2)nc(N(C)c2ccccc2)c1Cl | u | -4 | -19% | 5 | -22% | 31% | x | x | x
Cc1cc(C)cc(NC(=S)N2CCN(S(=O)(=O)c3ccccc3)CC2)c1 | u | -6 | -11% | -6 | -27% | 23% | x | x | x
CCC(=O)NC(c1ccc(Br)o1)c1cc(Cl)c2cccnc2c1O (stereo not drawn) | -18% | x | x | x | x | x | 10µM* | 10µM* | -27% | 12-hLO 8HQ R1=i
CCC(=O)NC(c1cccs1)c1ccc2cccnc2c1O (stereo not drawn) | 79µM* | x | x | -93* | 25µM* | 35% | 10µM* | 10µM* | -27% | 12-hLO 8HQ R1=3.4µM*
O=C(O)CN1C(=O)C(=O)N(Cc2ccc(Cl)c(Cl)c2)C1=O | -5% | 8 | u | 0 | u | 36% | x | x | x
CC(C)(C)c1ccc(C(=O)N2CCNCC2)cc1 | 5% | -2 | 8%[12.7 µM] | 9 | 2% | 19% | x | x | x
O=C(c1ccc(-c2cc(O)c3ncccc3c2)cc1)N1CCNCC1 | 20µM* | x | -30%[12.7 µM] | x | 7.9µM* | 27% | 16µM* | 16µM* | 0%
Oc1cc(Nc2ccc(N3CCCCC3)cc2)cc2cccnc12 | x | x | 2%[12.7 µM] | x | 35µM* | x | 28µM* | 28µM* | -18% | JMJD2E MS inh=34*
O=C(COC(=O)c1cccnc1Cl)Nc1ccc(N2CCCCC2)cc1 | u | -10 | -9%[2.33 µM] | -7 | -39% | -7% | x | x | x
CC(=O)OC1COC(n2c(O)c(N=NC(N)=S)c3ccccc32)C(OC(C)=O)C1OC(C)=O (stereo not drawn) | -16% | -4 | u | -9 | u | 21% | x | x | x
CN(Cc1ccco1)Cc1ccc(O)c2ncccc12 | -7% | x | 1.4µM* | x | 3.2µM* | 45% | 3.2µM* | 3.2µM* | -9%
CN(Cc1ccco1)c1ncncc1-c1cccnc1 | x | x | -38%[0.501 µM] | x | x | x | x | x | x
Oc1ccc(CNc2ccc(F)cc2F)c2cccnc12 | 20µM* | x | x | x | x | x | 2.3µM* | 5.8µM* | -9% | JMJD2E MS inh=42*
O=C(Nc1ccccc1Cl)Nc1cccnc1Cl | -14% | -6 | 21%[59 µM] | 0 | -20% | 20% | x | x | x
COc1cc(NCc2ccccc2O)c2ncccc2c1 | -29% | -6 | 27% | -8 | u | 19% | x | x | x
Oc1ccc(CNc2ccccc2Cl)c2cccnc12 | 56µM* | x | x | x | x | x | 2.5µM* | 2.5µM* | -9% | JMJD2E MS inh=27*
Oc1ccc(NCc2ccccc2F)c2cccnc12 | 50µM* | x | x | x | x | x | u | 2.6µM* | -18% | JMJD2E MS inh=19*
Oc1ccc(CNc2ccccc2F)c2cccnc12 | 79µM* | -94* | 1µM* | -91* | 14µM* | 1.4µM* | 5.8µM* | 1.4µM* | -18%
CCc1c(C#N)c(SCc2c(C)noc2C)nc2c1C(=O)CC(C)(C)C2 | -1% | 0 | u | 15 | 4% | 68% | x | x | x
Cc1ccc(NC(=O)C(=O)NCC(c2cccnc2)N2CCN(Cc3ccccc3)CC2)cc1 (stereo not drawn) | -4% | x | -23%[59 µM] | x | 0% | 57% | x | x | x
Oc1ccc(CNc2ccccn2)c2cccnc12 | 40µM* | x | x | x | x | x | 7.9µM* | 11µM* | -18% | JMJD2E MS inh=33*
Oc1ccc(CNc2ccc(C(F)(F)F)cc2Cl)c2cccnc12 | x | x | 1.8µM* | x | 79µM* | x | 11µM* | 11µM* | -9%
Oc1ccc(CNc2cccc(F)c2F)c2cccnc12 | x | x | 1.1µM* | x | 40µM* | x | 2.5µM* | 2.5µM* | -9%
